According to the supplement of paper PMC10681739:
± gives the standard deviation of the averaged measurements. In all, about 4,100 sequences were measured (“arbitrary fluorescence units”: median about 780, highest 2% from about 22,000 on). This is one part of a sample in which the highest values are shown more often than they occur.

molecular target: T1, ETS1 (UniProt P14921); assay: ETS1 binding intensity (PBM fluorescence), ETS1 alone (arbitrary fluorescence units); higher = stronger binding; details: ETS1 concentration 1 nM; RUNX1 concentration 0 nM
T1 sequence: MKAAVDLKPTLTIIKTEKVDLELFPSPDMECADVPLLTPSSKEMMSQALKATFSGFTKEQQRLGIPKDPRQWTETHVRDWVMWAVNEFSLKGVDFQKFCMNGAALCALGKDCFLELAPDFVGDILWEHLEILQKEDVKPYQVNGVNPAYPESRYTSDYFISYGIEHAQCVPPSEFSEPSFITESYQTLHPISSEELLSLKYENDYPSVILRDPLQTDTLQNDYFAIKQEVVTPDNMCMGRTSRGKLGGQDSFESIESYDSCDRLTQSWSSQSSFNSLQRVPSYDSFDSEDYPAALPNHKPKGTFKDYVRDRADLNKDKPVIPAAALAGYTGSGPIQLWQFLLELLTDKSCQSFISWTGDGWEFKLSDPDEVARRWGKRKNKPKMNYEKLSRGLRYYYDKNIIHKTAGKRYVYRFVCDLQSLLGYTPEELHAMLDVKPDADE
Procedure: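 gcPBM on 36-bp genomic-derived probes (partner site mutated) containing one ETS1 site and no RUNX1 site. Recombinant human ETS1 (1 nM) was incubated alone or with RUNX1 (25 nM) and detected by anti-ETS1 antibody fluorescence. Values are medians over 4 replicate spots (not normalised). The probes sit in constant array flanks that are not printed.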

**Q.** With ACACCGTGCTTTTCGGTTCCCGGAAGTCCTTCAGGC as the sequence, how does the ETS1 binding intensity read?
**A.** The ETS1 binding intensity was 1560.

**Q.** How did the ETS1 binding intensity turn out when CCGACCCCAGCTTCCCGGGGTTGAGGCCCTGCCTCC was run?
**A.** The ETS1 binding intensity was 462.

**Q.** With TTATCTGTCGTTCTTTTATGGGGTGGGCTTCCTCTG as the sequence, how does the ETS1 binding intensity read?
**A.** Its ETS1 binding intensity is 503.

**Q.** How did the ETS1 binding intensity turn out when GCACTTCCGGAGCCGGGCGTCTACAGGCCGAGGCCA was run?
**A.** The ETS1 binding intensity was 28500.

**Q.** With CACTTCCTGCCCTCTTCCACTTTCAAAATCACATCA as the sequence, how does the ETS1 binding intensity read?
**A.** Its ETS1 binding intensity is 31900.

**Q.** Which ETS1 binding intensity does the source give for AACTTCCTTCCCGAGAGCCTGAAGCAGCCGTAGGCC here?
**A.** The ETS1 binding intensity was 9120.

**Q.** Which ETS1 binding intensity does the source give for CGTGTCCACGGGGACCGAAAGTGGCGTCCGGCGCAA here?
**A.** The ETS1 binding intensity was 354.

**Q.** How did the ETS1 binding intensity turn out when AGAAAACTACATTCAATTCTCTTTACACAGGATGTT was run?
**A.** The ETS1 binding intensity was 661.

**Q.** For GTCCCCTCGGTGTCACAGCAATATCCGTTCTTTGAT, which ETS1 binding intensity is on record?
**A.** Its ETS1 binding intensity is 1190.

**Q.** How did the ETS1 binding intensity turn out when TGCTTCCGGCGGGCGCTTGCTCCCCGAGGTCGGCAA was run?
**A.** Its ETS1 binding intensity is 24800.

**Q.** For TGGAGCTGTTACGGGGTCCGCGGGGAAGTCTTGGCA, which ETS1 binding intensity is on record?
**A.** Its ETS1 binding intensity is 364.

**Q.** Which ETS1 binding intensity does the source give for CGTACGCGCACTTCCGGTCTTTGTGACTTGCAGCTC here?
**A.** Its ETS1 binding intensity is 38700.

**Q.** With AGTTTTCCGTCGGGCTCCCAGTGACGCCGAAGAGGT as the sequence, how does the ETS1 binding intensity read?
**A.** Its ETS1 binding intensity is 2580.

**Q.** Which ETS1 binding intensity does the source give for GCGGAGGGAAGCGGAAATACTTGCAGTGGGGGCGAC here?
**A.** Its ETS1 binding intensity is 3700.

**Q.** How did the ETS1 binding intensity turn out when AACCTCCGACTTCCGGCCGCGCAGCGGAGGGCTGAG was run?
**A.** The ETS1 binding intensity was 32100.

**Q.** For GAACTTCCGGGACCACGTGACGTAGAACTACAACAA, which ETS1 binding intensity is on record?
**A.** The ETS1 binding intensity was 32800.

**Q.** Which ETS1 binding intensity does the source give for GATGAGGGCTTGCGCGCAAACAGCCCGGAAATGAGG here?
**A.** The ETS1 binding intensity was 1010.

**Q.** How did the ETS1 binding intensity turn out when CCAGAGGGCGGAAGTGGGAGCTGCGACGGCGCTCCC was run?
**A.** Its ETS1 binding intensity is 7030.

**Q.** How did the ETS1 binding intensity turn out when CGAAGAGGAAACAAAGAAAGGTGCTGTTCTGGCGCC was run?
**A.** Its ETS1 binding intensity is 506.

**Q.** How did the ETS1 binding intensity turn out when GACGCAGCCCCAGAGCGATTCGCGTCCCGGAAGCGG was run?
**A.** Its ETS1 binding intensity is 491.

**Q.** ACAAAGTCAGTGGCAATGTGGAACGTCCGCCAAGAG was tested. Which ETS1 binding intensity did it give?
**A.** Its ETS1 binding intensity is 384.

**Q.** TTCAGGTGACTTCCGGCCGGACCTCTGAGGACGCGG was tested. Which ETS1 binding intensity did it give?
**A.** The ETS1 binding intensity was 24100 ± 4200.

**Q.** Which ETS1 binding intensity does the source give for CTCCGCTGTCCCCTGCAGGCACCGAGGGCGGAACCA here?
**A.** The ETS1 binding intensity was 347.

**Q.** With GAAGGGAGGAAGCCTGAGAACTGTTGTCTCCTGAAG as the sequence, how does the ETS1 binding intensity read?
**A.** Its ETS1 binding intensity is 424.

**Q.** CTTGACTTAACTACAAGACAGGATGGGTTGATGAAG was tested. Which ETS1 binding intensity did it give?
**A.** Its ETS1 binding intensity is 426.

**Q.** How did the ETS1 binding intensity turn out when CTCCCACGCTCCCCTTCCGGCCCCGCTGCGCTGTGA was run?
**A.** Its ETS1 binding intensity is 3160.

**Q.** CCTGACTTCCTCCTCCCCCTCCCGCCCCAATTCCGC was tested. Which ETS1 binding intensity did it give?
**A.** The ETS1 binding intensity was 4620.

**Q.** For CTGCTTGAGGGTGGAGGGGAGCTTCCGAAGGAGGCC, which ETS1 binding intensity is on record?
**A.** Its ETS1 binding intensity is 536.

**Q.** With TCTAAATCACTTCCTGTTACAGAAACTACAGGCCTG as the sequence, how does the ETS1 binding intensity read?
**A.** The ETS1 binding intensity was 26900.

**Q.** How did the ETS1 binding intensity turn out when TGACTTCCGGTCCGTAGTGGGGCCTTCGGTGGGAGT was run?
**A.** The ETS1 binding intensity was 35800.

**Q.** How did the ETS1 binding intensity turn out when GAGAAAGCAGCGCCCCAGCGCGCCTTCCGCCACGCC was run?
**A.** The ETS1 binding intensity was 328.

**Q.** For ACGGAGCTGTAGTTTAACGTTTCCGGTTAGTGGCTA, which ETS1 binding intensity is on record?
**A.** The ETS1 binding intensity was 9670.

**Q.** How did the ETS1 binding intensity turn out when AGTTTCCTGAACTCAGAGCACAGTTCTGGTGCAGAA was run?
**A.** The ETS1 binding intensity was 6300.

**Q.** Which ETS1 binding intensity does the source give for GCTCGCAGCCCCAAGAGGTGGCCTTCGGTTCCGGGG here?
**A.** Its ETS1 binding intensity is 382.

**Q.** With CACCCTCACGGAAACAGCTGTGTGTAAGCACCTCCA as the sequence, how does the ETS1 binding intensity read?
**A.** The ETS1 binding intensity was 585.

**Q.** With AACATCCTGTGTAAAGAGAATTGAATGTAGTTTTCT as the sequence, how does the ETS1 binding intensity read?
**A.** The ETS1 binding intensity was 25200.

**Q.** Which ETS1 binding intensity does the source give for GTCCTCTTCCTGTCCCCCAGGTGGGCATGTGATTTG here?
**A.** Its ETS1 binding intensity is 6800.

**Q.** GCACTCATTTCCTGTCCCCTGTAGTTTAAAGGTTTT was tested. Which ETS1 binding intensity did it give?
**A.** Its ETS1 binding intensity is 19700.

**Q.** For GCTCGTTTGGGGTTACTGACATCCGGCCTTCATTTC, which ETS1 binding intensity is on record?
**A.** Its ETS1 binding intensity is 5140.

**Q.** For CTGAAACAGGAAACAGACAAAGTCACAAGGTTCGCA, which ETS1 binding intensity is on record?
**A.** Its ETS1 binding intensity is 5430.

**Q.** How did the ETS1 binding intensity turn out when AGTTGCTAAGGAAATGACTGCCTGCAGCGCCTGGCC was run?
**A.** The ETS1 binding intensity was 610.

**Q.** For GGTCACTTCGGCCCAGAGGCCCGCTCTTCCGCTGAG, which ETS1 binding intensity is on record?
**A.** The ETS1 binding intensity was 564.

**Q.** For CTGACGCATTTCCGGCCTTTGGGGTTGATCGGTCAT, which ETS1 binding intensity is on record?
**A.** Its ETS1 binding intensity is 26200.

**Q.** For CAAAGTGATGGGGGAAATGGTTGTAGTTTTGGGTGG, which ETS1 binding intensity is on record?
**A.** The ETS1 binding intensity was 514.

**Q.** Which ETS1 binding intensity does the source give for CCCTCCGGCCCTCAGCCCTGCCCAAACGGAAGTGCT here?
**A.** Its ETS1 binding intensity is 787.

**Q.** With CCGCGTCCTCAGAGGTCCGGCCGGAAGTCACCTGAA as the sequence, how does the ETS1 binding intensity read?
**A.** Its ETS1 binding intensity is 8340 ± 1500.

**Q.** CCCACTTCCTGTCTGCTTCCCTCCTCCGCTCAGACC was tested. Which ETS1 binding intensity did it give?
**A.** The ETS1 binding intensity was 28400.

**Q.** For TGTTGACTCAGGAAGATGATGGCTGAGGGGGCTGCA, which ETS1 binding intensity is on record?
**A.** Its ETS1 binding intensity is 509.

**Q.** Which ETS1 binding intensity does the source give for GCGCAAAGCCGGAAGGAGGGGTTTGGGGCTGGGGAG here?
**A.** Its ETS1 binding intensity is 4130.

**Q.** CACCCAAGGATATGCTTTTTTTTGGCAAGTCACATC was tested. Which ETS1 binding intensity did it give?
**A.** The ETS1 binding intensity was 604.

**Q.** For TGCTTCCCGTCCGTGTCGCGGCCCTGGGGTTGGCGG, which ETS1 binding intensity is on record?
**A.** Its ETS1 binding intensity is 8550.

**Q.** Which ETS1 binding intensity does the source give for GGGGGAGTTTTCGGAAGCGCTAACAGCGTTGGGGCC here?
**A.** Its ETS1 binding intensity is 566.

**Q.** TCCCGCTTCGGCCAACAGCCGGGCCACTTCCGGGGC was tested. Which ETS1 binding intensity did it give?
**A.** The ETS1 binding intensity was 2910.

**Q.** For TTTATCCTTATTTCCTGGCTTCGCCTACAAGCACAG, which ETS1 binding intensity is on record?
**A.** The ETS1 binding intensity was 5090.

**Q.** GTAGGGCCGGACGGCAGGCTCCGGGATAGCGCCACG was tested. Which ETS1 binding intensity did it give?
**A.** The ETS1 binding intensity was 416.

**Q.** How did the ETS1 binding intensity turn out when TCAGGAGCCACGGACGGGCGGGGCTTCCGGGAGCAA was run?
**A.** The ETS1 binding intensity was 1170.

**Q.** Which ETS1 binding intensity does the source give for CCCGGCGGCTACTTTCGGTCACTTTCGCCGGAACCT here?
**A.** Its ETS1 binding intensity is 444.

**Q.** How did the ETS1 binding intensity turn out when TACGCACACGCTTCGGGATCCTTCCGCTCCGGGTTA was run?
**A.** The ETS1 binding intensity was 644.

**Q.** Which ETS1 binding intensity does the source give for GGATCGGCCTGAGGTGTGTCTCATTTCCTGTAGGTA here?
**A.** The ETS1 binding intensity was 2130.

**Q.** With GCCCGGCTTAGCCGCGTCGCGGAAGTCCGCTCTCTG as the sequence, how does the ETS1 binding intensity read?
**A.** The ETS1 binding intensity was 397.

**Q.** TTCACGCTCCGTAAGCTCGCTCCTTCCGGGACGCAG was tested. Which ETS1 binding intensity did it give?
**A.** Its ETS1 binding intensity is 643.

**Q.** Which ETS1 binding intensity does the source give for CCGCCGACACACTTCCGGCGGCCACCAGAGGGTATT here?
**A.** The ETS1 binding intensity was 21200.

**Q.** For GCAGATATCACAGACTCTCTCCTTTCCTGCTGAATA, which ETS1 binding intensity is on record?
**A.** The ETS1 binding intensity was 546.
